# Rows were chosen to be rich in hits. Some 2.3% of all compounds tested hit in one or more screens of this group.
# VDR inh: Inhibitors of the vitamin D receptor (VDR): qHTS; VDR-SRC2-3 peptide fluorescence polarization, 2 h; Potency, µM, inactives show max response, negative = inhibition, usual class: inhibitors; AID 504847, 2011; Vitamin D3 receptor (Homo sapiens), P11473; 400,000 tested, 0.93% active; also: potency is read from the fitted curve at half-maximal effect; % is scaled to controls: 0 for no effect and ±100 for the full control effect
# Target sequence (P11473 whole entry, looked up): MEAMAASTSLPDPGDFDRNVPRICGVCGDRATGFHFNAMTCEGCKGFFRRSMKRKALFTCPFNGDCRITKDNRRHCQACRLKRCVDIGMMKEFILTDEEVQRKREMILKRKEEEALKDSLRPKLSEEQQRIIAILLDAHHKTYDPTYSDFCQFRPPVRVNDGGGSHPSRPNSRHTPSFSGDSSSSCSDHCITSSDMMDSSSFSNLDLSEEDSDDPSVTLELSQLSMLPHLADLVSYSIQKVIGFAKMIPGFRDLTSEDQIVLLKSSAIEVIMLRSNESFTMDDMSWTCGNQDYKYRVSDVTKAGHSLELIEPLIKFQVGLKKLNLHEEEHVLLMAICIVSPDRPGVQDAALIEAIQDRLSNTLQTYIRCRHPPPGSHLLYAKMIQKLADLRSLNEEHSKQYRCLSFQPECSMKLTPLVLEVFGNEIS
#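 Fluorescence polarization assay measuring small-molecule disruption of VDR binding to the coregulator peptide SRC2-3. Compounds were pin-transferred (23 nl) into the reagent mix and incubated 2 h at room temperature before reading.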
# HTT aggregate: qHTS Multiplex Assay to Identify Dual Action Probes in a Cell Model of Huntington: Aggregate Formation (GFP); 220,000 tested, 1.1% active; PC12 HttQ103-GFP aggregates, Acumen cytometry, 40 h; Potency, µM (top dose mostly 46.1 µM), without a hit: at the top dose activity change, negative = inhibition, usual class: inhibitors; also: potency is read from the fitted curve at half-maximal effect; % is scaled to controls: 0 for no effect and ±100 for the full control effect; nearly all actives have a fitted effect of over 60% in size
#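 Compounds (qHTS titration) were added to PC12 cells expressing an ecdysone-driven HTT exon 1 Q103–GFP fusion after induction with 100 nM tebufenozide. Aggregate formation was measured as GFP objects in cell lysates.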
# Coupling enz: qHTS Assay for Inhibitors of Fructose-1,6-bisphosphate Aldolase from Giardia Lamblia: Coupling assay counterscreen. activity change, negative = inhibition, % at 58.2 µM, hits read low. AID 2472, 2010. 290,000 tested, 0.67% active. coupling enzyme system counterscreen, AmpLite Red fluorescence; in the data active = activity change below about -30%; also: % is scaled to controls: 0 for no effect and ±100 for the full control effect
#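 Counterscreen lacking aldolase: glyceraldehyde-3-phosphate coupling-enzyme reagent preincubated 10 min at RT with compound (at 57.5 uM final), then substrate/coupling system with AmpLite Red added; fluorescence read at 525/598 nm after 20 min RT.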
# JMJD2E inh: qHTS Assay for Inhibitors of Human Jumonji Domain Containing 2E (JMJD2E) | Lysine-specific demethylase 4E (Homo sapiens), B2RXH2 | JMJD2E catalytic domain, FDH-coupled NADH fluorescence (FDH is formaldehyde dehydrogenase) | Potency, µM (doses to about 57.1 µM), without a hit: at the top dose activity change, negative = inhibition, most hits filed as inhibitors | 230,000 tested, 1.6% active | AID 2147, 2009; active = well fitted inhibition curve with a large enough effect, not every such curve was filed as active; inconclusive = small, poorly fitted or top-dose-only effect, or another doubt; inactive = no such curve, though single readings can be large or run the other way;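 also: potency is read from the fitted curve at half-maximal effect; 0% = wells with enzyme and -100% = buffer wells without enzyme; nearly all actives have a fitted effect of over 50% in size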
# HTT cytoprotect: qHTS Multiplex Assay to Identify Dual Action Probes in a Cell Model of Huntington: Cytoprotection (ATP) | Potency, µM (titrated, usually from 56.4 µM), for the others: cytoprotection (ATP increase), actives largely listed as activators | PC12 HTT-Q103 induced, cytoprotection, ATP luminescence, 40 h | 230,000 tested, 0.14% active; also: potency is read from the fitted curve at half-maximal effect; % of control where 0% means no effect; nearly all actives have a fitted effect of over 45% in size
#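 PC12 cells stably carrying ecdysone-inducible Htt exon 1 (Q103)–GFP were induced with 100 nM tebufenozide (final) alongside library compounds in a dose series. Cytoprotection was scored as retained ATP by ATPlite luminescence.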
# RGS12 GoLoco inh: qHTS Assay for Inhibitors of RGS12 GoLoco Motif Activity (Red Fluorophore) | Guanine nucleotide-binding protein G(i) subunit alpha-1 (Homo sapiens), P63096 | Gai1:RGS12 GoLoco peptide FP, rhodamine, 10 min | Potency, µM (series often up to 61.6 µM), without a hit: at the top dose activity, negative = inhibition, usual class: inhibitors | 230,000 tested, 0.44% active; active = well fitted inhibition curve with a large enough effect, not every such curve was filed as active; inactive = no such curve, though single readings can be large or run the other way; also: potency is read from the fitted curve at half-maximal effect; % is scaled to controls: 0 for no effect and ±100 for the full control effect; nearly all actives have a fitted effect of over 30% in size
# * marks the source's active call; other numbers are inactive results; ? = inconclusive; . = no result shown; ! = not active in a repeat; [ ] = remark or other dose. Unless noted, calls follow the shape of the dose curve; as a rule, active = well fitted curve in the direction sought with a large enough effect; inconclusive = small, poorly fitted or top-dose-only effect, or another doubt; inactive = no such curve, though single readings can be large; an effect the other way counts as inactive or inconclusive.
SMILES,VDR inh,HTT aggregate,Coupling enz,JMJD2E inh,HTT cytoprotect,RGS12 GoLoco inh
CN(C)CCOC(=O)[C@@H](c1ccccc1)C1(O)CCCC1,-11%,1%,0,1%[25.5 µM],5.6µM*,7%[21.6 µM]
CCCCCCn1c2c(c(=N)c3c1CCC3)CCC2,17%,1.8µM*,1,-2%,-17%[0.074 µM],5%
COc1ccccc1-c1noc(-c2ccc(N3CCC(C)CC3)c([N+](=O)[O-])c2)n1,4%,.,.,.,.,.
Cc1ccc(C)c(-n2nnc(C(=O)Nc3ccc(Br)cc3)c2C)c1,10%,.,.,.,.,.
O=C(Nc1ccccc1Br)C1CCN(S(=O)(=O)c2cccs2)CC1,-19%,.,.,.,.,.
FC(F)(F)c1ccc(-c2noc(-c3ccccc3)c2I)cc1,5%,.,-2,.,-93%,7%
O=C(CN(Cc1ccccc1)S(=O)(=O)c1ccc(F)cc1)NCc1cccnc1,-7%,.,-7,.,.,.
CC1CCN(C(c2ccc(N(C)C)cc2)c2nnnn2C(C)(C)C)CC1 (stereo unspecified),50µM*,-2%,1,?,-4%[10 µM],-17%
CN(C)S(=O)(=O)c1ccc(C(=O)Nc2cccnc2)cc1,20%,10%,-1,-4%,-12%,-12%
Cc1cc(=O)[nH]c(N=N/C(=N/Nc2ccc(O)cc2)c2ccccc2)n1,-24%,1.6µM*,0,3%,-90%[10 µM],-52%
COC(=O)c1ccc(N2NC(=O)/C(=C/c3cc(OC)c(O)c(OC)c3)C2=O)cc1,?,.,-5,.,.,.
COc1cc(/C=C(\C#N)c2nc3ccccc3n2C)cc(OC)c1OC,-11%,.,.,.,.,.
N#CC1=C(SCC(=O)NC23CC4CC(CC(C4)C2)C3)NC(=O)C(C#N)C12CCCCC2 (stereo unspecified),-3%,3.5µM*,2,-19%,14%[10 µM],-6%
O=C(COc1ccccc1)NNc1c2ccccc2nc2ccccc12,4%,-1%,-6,3%,-72%[10 µM],-13%
Cc1ccc(N)cc1[N+](=O)[O-],.,.,.,.,-12%,28%
O=C(O)c1cccc(-n2cccc2/C=C\[N+](=O)[O-])c1,?,6%[9.22 µM],0,14µM*,6%[10 µM],-13%
CSc1ccccc1NC(=O)COC(=O)CCc1ccccc1,0%,.,0,.,.,.
COc1cc(OC)c(C2C(C(=O)O)c3ccccc3C(=O)N2C)cc1OC (stereo unspecified),6%,-10%,-40*,?,8%,-1%
Cc1nc2c(C(=O)NCCc3ccc(Cl)cc3)cnn2c(C)c1Cc1ccc(F)cc1,4%,.,.,.,.,.
Cc1cccc(CNc2nc(-c3ccoc3)nc3ccccc23)c1,?,.,-2,-30%,0%,15%
O=C(O)CCNc1cc2ccccc2cc1C(=O)O,1%,-20%,-30*,?,-6%,-40%
CCCN(C(=O)COC(=O)CSc1ccc([N+](=O)[O-])cc1)C1CCS(=O)(=O)C1 (stereo unspecified),89µM*,.,.,.,.,.
C[N+](C)(C)c1cc2c(nn1)Nc1ccccc1S2,.,.,.,.,-20%[10 µM],2%[14.2 µM]
O=C1CCC(=O)N(O)CCCCCNC(=O)CCC(=O)N(O)CCCCNC(=O)CCC(=O)N(O)CCCCCN1,6%,4%[9.22 µM],5,4.5µM*,6%[10 µM],1%
